What is called inhibition is the drop in the measured response relative to a control, in per cent.

In ChEMBL document CHEMBL1961873, “Compounds: GSK PKIS; Assays: Nanosyn kinase panel” (2012) one finds inhibition data, which are given here for four compounds.

Assay [1] concerns the target T1, Mitogen-activated protein kinase 12 (Homo sapiens) (UniProt P53778).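 Note: values are averaged p38gamma kinase inhibition readings, compounds tested at 1 µM.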
T1 sequence (whole entry): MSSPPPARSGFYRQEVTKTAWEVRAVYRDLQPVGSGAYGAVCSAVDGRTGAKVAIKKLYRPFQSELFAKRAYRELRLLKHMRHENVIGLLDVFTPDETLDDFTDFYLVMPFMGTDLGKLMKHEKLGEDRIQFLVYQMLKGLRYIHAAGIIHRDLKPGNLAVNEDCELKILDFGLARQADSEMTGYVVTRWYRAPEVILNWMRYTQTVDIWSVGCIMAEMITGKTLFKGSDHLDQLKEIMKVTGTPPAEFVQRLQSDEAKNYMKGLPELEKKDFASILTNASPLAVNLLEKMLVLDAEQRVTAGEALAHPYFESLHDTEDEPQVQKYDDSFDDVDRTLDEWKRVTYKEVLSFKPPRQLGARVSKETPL
To be noted: at 1 µM.

Assay [2] addresses SRSF protein kinase 1 (Homo sapiens) (UniProt Q96SB4). The settings on record: at 0.1 µM.
Assay [3] shares this target. To be noted: at 1 µM.
The target in assay [4] is Phosphatidylinositol 4,5-bisphosphate 3-kinase catalytic subunit alpha isoform (Homo sapiens) (UniProt P42336). To be noted: at 0.1 µM.
Phosphatidylinositol 4,5-bisphosphate 3-kinase catalytic subunit alpha isoform (Homo sapiens), sequence (P42336 whole entry, canonical isoform): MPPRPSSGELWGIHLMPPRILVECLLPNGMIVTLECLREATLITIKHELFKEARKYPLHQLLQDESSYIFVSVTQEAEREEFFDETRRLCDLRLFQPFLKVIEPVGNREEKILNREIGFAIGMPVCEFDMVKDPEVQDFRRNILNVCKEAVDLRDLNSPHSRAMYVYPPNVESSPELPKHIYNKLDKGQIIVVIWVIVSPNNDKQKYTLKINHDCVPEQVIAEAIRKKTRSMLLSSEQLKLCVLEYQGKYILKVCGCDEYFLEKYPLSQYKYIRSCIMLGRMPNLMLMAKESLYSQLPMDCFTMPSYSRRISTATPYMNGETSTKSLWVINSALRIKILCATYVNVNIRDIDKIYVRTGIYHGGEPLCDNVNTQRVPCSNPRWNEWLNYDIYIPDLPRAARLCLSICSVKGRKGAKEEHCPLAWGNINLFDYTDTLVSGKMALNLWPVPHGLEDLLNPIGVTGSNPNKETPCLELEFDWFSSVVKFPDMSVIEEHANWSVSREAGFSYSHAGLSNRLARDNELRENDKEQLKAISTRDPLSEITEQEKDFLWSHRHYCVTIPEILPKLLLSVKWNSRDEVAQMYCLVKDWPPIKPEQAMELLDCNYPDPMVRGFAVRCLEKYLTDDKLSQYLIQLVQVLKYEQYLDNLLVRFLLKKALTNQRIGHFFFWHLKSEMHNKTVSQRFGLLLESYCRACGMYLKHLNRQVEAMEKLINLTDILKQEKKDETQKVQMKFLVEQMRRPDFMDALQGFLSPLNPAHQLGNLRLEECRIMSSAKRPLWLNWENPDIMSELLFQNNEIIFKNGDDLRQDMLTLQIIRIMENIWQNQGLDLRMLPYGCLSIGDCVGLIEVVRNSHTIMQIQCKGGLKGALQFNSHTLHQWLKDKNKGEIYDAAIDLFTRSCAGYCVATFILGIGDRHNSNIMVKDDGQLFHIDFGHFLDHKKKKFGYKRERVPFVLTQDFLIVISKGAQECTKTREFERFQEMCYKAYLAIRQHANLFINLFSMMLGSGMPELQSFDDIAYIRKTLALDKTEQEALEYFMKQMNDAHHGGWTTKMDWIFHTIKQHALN
For assay [5] the target is unchanged. To be noted: at 1 µM.
Assay [6] concerns the target T2, Phosphatidylinositol 4,5-bisphosphate 3-kinase catalytic subunit delta isoform (Homo sapiens) (UniProt O00329).
T2 sequence (whole entry): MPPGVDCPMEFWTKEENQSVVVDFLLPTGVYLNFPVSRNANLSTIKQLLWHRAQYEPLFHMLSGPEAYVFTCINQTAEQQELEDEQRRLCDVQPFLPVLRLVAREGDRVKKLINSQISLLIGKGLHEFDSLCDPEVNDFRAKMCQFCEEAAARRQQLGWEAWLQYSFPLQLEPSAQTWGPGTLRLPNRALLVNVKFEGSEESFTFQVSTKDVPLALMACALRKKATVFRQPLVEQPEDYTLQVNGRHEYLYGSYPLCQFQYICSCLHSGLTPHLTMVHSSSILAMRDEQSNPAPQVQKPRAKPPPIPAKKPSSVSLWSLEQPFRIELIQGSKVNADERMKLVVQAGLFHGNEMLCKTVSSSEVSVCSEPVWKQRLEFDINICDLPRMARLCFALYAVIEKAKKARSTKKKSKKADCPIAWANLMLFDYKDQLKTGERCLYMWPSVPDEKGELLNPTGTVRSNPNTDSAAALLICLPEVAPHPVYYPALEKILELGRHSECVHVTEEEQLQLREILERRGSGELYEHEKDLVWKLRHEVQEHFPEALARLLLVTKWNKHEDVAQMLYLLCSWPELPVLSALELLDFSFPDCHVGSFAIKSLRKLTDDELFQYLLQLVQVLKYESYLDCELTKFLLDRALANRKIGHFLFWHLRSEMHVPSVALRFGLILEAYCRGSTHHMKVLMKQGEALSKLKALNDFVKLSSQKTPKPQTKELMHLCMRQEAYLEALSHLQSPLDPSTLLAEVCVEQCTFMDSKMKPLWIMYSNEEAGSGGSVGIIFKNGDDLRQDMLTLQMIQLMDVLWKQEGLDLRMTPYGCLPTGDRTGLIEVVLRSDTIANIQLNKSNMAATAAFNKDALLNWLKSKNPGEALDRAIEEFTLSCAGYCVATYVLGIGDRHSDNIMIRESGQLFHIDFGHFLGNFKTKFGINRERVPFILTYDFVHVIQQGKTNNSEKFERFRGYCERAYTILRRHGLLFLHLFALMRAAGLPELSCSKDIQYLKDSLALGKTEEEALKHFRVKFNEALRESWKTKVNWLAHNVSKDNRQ
To be noted: at 0.1 µM.

In assay [7] the target is T2, Phosphatidylinositol 4,5-bisphosphate 3-kinase catalytic subunit delta isoform (Homo sapiens). To be noted: at 1 µM.
The target in assay [8] is Phosphatidylinositol 4-kinase beta (Homo sapiens) (UniProt Q9UBF8). The settings on record: at 0.1 µM.
Phosphatidylinositol 4-kinase beta (Homo sapiens), sequence (Q9UBF8 2-816 limits assumed): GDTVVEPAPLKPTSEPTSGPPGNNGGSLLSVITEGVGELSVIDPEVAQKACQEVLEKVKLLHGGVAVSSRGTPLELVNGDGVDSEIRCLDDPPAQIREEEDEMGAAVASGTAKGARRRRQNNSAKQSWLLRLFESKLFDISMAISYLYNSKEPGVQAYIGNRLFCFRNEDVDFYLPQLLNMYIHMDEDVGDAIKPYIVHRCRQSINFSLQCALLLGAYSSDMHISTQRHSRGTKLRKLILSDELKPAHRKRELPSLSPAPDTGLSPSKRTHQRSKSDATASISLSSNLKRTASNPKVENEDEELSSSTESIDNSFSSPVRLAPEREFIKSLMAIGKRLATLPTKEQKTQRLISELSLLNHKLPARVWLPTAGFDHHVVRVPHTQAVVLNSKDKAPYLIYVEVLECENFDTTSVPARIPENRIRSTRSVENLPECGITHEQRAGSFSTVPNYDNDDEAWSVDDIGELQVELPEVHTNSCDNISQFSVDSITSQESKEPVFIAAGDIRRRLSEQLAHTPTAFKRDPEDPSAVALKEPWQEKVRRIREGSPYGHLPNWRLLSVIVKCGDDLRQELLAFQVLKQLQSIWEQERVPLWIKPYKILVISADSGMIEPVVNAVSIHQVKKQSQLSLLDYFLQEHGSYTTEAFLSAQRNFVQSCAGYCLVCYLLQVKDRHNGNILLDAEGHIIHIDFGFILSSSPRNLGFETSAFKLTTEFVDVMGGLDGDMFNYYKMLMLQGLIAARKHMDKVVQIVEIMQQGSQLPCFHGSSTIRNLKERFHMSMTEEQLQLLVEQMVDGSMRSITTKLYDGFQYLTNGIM
Assay [9] has the same target. The settings on record: at 1 µM.
Assay [10] deals with Sphingosine kinase 1 (Homo sapiens) (UniProt Q9NYA1). The settings on record: at 0.1 µM.
Sphingosine kinase 1 (Homo sapiens), sequence (Q9NYA1 whole entry): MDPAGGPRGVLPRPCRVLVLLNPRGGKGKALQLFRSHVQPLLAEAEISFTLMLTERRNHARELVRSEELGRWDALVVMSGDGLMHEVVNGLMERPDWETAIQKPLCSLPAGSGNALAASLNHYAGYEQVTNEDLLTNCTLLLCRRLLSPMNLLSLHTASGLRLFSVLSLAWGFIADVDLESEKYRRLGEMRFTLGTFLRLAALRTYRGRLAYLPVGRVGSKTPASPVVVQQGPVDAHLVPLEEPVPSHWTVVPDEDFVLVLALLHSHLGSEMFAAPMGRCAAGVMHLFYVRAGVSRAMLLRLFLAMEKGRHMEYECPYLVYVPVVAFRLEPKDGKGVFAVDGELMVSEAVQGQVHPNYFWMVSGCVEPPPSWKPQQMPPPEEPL
For assay [11] the target is unchanged. The settings on record: at 1 µM.
The target of assay [12] is T3, Sphingosine kinase 2 (Homo sapiens) (UniProt Q9NRA0).
T3 sequence (whole entry): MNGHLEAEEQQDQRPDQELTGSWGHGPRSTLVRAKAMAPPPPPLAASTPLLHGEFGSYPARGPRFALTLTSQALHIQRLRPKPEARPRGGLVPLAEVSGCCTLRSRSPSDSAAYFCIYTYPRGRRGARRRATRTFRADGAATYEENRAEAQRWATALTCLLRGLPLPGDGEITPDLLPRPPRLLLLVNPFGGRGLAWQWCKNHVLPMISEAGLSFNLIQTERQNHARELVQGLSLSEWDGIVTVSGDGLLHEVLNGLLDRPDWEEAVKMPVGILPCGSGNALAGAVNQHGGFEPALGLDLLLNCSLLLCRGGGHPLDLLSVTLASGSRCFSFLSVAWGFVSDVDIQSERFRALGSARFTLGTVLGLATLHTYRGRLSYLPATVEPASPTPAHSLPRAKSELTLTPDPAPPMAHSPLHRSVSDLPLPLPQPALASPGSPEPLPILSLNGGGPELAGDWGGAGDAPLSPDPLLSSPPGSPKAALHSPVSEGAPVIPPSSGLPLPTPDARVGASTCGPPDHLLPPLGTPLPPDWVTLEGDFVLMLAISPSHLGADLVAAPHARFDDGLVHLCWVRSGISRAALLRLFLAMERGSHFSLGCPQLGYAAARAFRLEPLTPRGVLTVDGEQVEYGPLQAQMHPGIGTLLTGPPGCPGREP
To be noted: at 0.1 µM.

Assay [13] concerns the target T3, Sphingosine kinase 2 (Homo sapiens). To be noted: at 1 µM.
Assay [14] has as its target Casein kinase II subunit alpha (Homo sapiens) (UniProt P68400). The settings on record: at 0.1 µM.
For assay [15] the target is unchanged. The settings on record: at 1 µM.
In assay [16] the target is T4, Inhibitor of nuclear factor kappa-B kinase subunit alpha (Homo sapiens) (UniProt O15111).
T4 sequence (whole entry): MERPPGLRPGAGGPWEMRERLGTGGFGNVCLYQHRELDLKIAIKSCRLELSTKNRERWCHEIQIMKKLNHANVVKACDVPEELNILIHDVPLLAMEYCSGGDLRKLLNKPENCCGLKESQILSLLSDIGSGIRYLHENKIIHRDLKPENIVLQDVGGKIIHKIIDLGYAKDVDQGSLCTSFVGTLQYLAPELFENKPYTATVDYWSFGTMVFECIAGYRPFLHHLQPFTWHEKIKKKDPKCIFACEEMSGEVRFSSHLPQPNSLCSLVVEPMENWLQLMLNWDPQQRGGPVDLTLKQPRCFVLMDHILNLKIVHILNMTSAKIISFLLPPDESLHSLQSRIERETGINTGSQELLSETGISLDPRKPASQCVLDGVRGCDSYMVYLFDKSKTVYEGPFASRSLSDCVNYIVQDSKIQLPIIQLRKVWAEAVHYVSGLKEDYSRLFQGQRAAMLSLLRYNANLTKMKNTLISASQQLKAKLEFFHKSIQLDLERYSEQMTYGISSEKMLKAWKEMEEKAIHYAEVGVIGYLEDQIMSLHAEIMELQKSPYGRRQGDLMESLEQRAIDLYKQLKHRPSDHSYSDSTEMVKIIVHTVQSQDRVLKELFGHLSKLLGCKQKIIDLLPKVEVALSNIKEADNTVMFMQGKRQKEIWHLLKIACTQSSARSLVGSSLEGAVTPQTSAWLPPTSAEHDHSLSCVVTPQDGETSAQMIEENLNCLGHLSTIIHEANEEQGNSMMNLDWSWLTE
To be noted: at 0.1 µM.

The target in assay [17] is T4, Inhibitor of nuclear factor kappa-B kinase subunit alpha (Homo sapiens). To be noted: at 1 µM.
Assay [18] deals with T5, Inhibitor of nuclear factor kappa-B kinase subunit beta (Homo sapiens) (UniProt O14920).
T5 sequence (whole entry): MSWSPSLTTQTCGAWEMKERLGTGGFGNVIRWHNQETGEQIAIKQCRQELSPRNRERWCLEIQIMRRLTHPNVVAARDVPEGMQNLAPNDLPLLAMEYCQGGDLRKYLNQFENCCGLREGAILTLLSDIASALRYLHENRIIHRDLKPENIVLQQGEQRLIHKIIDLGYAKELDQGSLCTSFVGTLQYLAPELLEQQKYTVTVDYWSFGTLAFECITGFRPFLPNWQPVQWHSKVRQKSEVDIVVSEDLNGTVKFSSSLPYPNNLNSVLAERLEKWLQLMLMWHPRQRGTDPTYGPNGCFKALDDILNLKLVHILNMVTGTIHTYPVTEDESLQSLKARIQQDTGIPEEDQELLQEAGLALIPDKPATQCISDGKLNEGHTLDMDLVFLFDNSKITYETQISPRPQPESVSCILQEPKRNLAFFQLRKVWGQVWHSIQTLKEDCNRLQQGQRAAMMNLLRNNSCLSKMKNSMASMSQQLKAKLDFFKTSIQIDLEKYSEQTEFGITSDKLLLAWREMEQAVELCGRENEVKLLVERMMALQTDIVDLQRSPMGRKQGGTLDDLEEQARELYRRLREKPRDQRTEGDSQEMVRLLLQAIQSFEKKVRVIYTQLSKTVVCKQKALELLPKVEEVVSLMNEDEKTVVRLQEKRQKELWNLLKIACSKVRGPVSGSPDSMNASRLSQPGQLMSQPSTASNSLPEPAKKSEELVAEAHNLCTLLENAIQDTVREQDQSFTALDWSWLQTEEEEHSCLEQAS
The settings on record: at 0.1 µM.

In assay [19] the target is T5, Inhibitor of nuclear factor kappa-B kinase subunit beta (Homo sapiens). The settings on record: at 1 µM.
Assay [20] has as its target T6, Inhibitor of nuclear factor kappa-B kinase subunit epsilon (Homo sapiens) (UniProt Q14164).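 Note: mean inhibition of IKKε reported, from the GSK PKIS dataset.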
T6 sequence (whole entry): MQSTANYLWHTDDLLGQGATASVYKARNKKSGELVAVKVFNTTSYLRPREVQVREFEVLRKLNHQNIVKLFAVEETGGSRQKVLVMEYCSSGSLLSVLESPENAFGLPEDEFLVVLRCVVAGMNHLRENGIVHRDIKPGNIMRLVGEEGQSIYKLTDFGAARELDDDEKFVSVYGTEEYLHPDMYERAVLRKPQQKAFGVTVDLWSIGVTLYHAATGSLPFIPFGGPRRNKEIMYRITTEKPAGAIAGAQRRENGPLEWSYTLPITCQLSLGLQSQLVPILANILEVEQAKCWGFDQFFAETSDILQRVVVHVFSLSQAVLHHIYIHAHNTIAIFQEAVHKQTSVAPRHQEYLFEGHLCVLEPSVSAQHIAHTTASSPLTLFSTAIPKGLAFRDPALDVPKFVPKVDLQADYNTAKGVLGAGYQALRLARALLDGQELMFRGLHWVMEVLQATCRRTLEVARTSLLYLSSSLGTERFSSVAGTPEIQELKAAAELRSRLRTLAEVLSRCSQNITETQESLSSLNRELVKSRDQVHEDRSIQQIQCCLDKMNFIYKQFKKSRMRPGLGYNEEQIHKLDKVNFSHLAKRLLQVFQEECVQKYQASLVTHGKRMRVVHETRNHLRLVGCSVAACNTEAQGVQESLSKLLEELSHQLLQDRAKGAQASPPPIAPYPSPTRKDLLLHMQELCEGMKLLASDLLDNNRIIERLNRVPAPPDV
The settings on record: at 0.1 µM.

SRSF protein kinase 1 (Homo sapiens), sequence (Q96SB4 whole entry): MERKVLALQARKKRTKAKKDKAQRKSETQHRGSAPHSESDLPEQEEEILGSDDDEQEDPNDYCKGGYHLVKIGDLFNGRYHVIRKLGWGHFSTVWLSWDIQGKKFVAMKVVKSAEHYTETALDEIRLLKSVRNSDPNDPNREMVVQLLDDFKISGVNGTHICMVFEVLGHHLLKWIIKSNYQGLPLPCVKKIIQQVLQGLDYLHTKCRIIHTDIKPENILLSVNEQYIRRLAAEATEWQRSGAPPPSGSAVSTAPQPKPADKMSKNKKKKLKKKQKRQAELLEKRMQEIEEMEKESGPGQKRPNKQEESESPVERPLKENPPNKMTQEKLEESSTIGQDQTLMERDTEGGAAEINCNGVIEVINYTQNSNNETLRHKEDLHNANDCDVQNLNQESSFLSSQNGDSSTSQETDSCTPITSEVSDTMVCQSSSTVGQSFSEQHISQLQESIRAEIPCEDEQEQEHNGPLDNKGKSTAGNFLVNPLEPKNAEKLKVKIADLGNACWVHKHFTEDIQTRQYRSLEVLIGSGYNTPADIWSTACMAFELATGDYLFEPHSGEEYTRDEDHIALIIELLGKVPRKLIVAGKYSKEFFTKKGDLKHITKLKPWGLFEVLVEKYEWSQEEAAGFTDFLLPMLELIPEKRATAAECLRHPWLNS
Casein kinase II subunit alpha (Homo sapiens), sequence (P68400 whole entry, looked up): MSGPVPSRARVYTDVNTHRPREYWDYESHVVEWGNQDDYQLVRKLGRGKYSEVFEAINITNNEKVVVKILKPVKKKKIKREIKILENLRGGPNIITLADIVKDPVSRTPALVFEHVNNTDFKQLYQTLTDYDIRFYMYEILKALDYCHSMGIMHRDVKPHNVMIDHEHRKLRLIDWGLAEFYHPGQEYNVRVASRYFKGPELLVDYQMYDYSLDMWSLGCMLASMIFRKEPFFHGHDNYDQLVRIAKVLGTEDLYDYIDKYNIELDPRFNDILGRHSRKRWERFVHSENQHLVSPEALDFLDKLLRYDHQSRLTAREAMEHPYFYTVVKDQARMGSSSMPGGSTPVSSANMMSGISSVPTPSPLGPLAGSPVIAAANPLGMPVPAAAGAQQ

Consider `CC(C)c1ccc2c(c1)NC(=O)/C2=N/Nc1ccc(S(N)(=O)=O)cc1`, for which the inhibition in assay [1] is 0.63%; in [2] it was -0.89%; in assay [3] it was -0.94%; in [4], 0.32%; in assay [5] it was 1.8%; in assay [6], 0.64%. The inhibition in assay [7] was 0.71%; in [8], 0.05%; in [9] it was 0.24%; in assay [10] it was 0%; in assay [11], -1.85%; in assay [12], 0.61%. Moreover, the inhibition in assay [13] is 1.73%; in assay [14], 4.26%; in assay [15], 0.39%; in assay [16], -1.84%; in [17], -4.08%; in assay [18], 1.01%. Besides, the inhibition is 0.14% in [19] and -1.18% in [20].

For the compound `Cc1nc(-c2ccccc2)n2nc(NCCCN3CCOCC3)ncc12`, the inhibition is 2.42% in assay [1]; -2.28% in assay [2]; -2.05% in assay [3]; 1.91% in assay [4]; 1.2% in [5]; -0.22% in assay [6]. Also, the inhibition in assay [7] is 0.85%; in [8] it was 4.37%; in assay [9], 0.1%; in [10], 0.59%; in assay [11], -2.26%; in assay [12], -1.13%. Further, the inhibition in assay [13] was -0.14%; in assay [14], 13.3%; in [15] it was 6.84%; in assay [16], -0.66%; in assay [17], 5.55%; in assay [18], 2.75%. For the same compound, the inhibition stood at 4.98% in assay [19] and 4.87% in assay [20].

With `CN(C)c1cc2c(Nc3ccc4c(cnn4Cc4ccccc4)c3)ncnc2cn1`, the inhibition in assay [1] was 1.89%; in assay [2] it was -2.31%; in assay [3], -3.59%; in assay [4] it was 1.32%; in assay [5], 1.28%; in assay [6], 0.82%. Further, the inhibition in assay [7] was 3.28%; in assay [8], -1.83%; in [9], 7.07%; in assay [10], 0.08%; in assay [11] it was -2%; in assay [12] it was -0.22%. For the same compound, the inhibition in assay [13] was -1.13%; in assay [14], 1.2%; in assay [15], -0.12%; in assay [16], 3.64%; in [17], 8.41%; in [18], 3.68%. For the same compound, the inhibition in assay [19] was found to be 3.14%; in assay [20], 3.9%.

With `NS(=O)(=O)c1ccc(-c2cc3ccncc3cc2OCc2ccccc2)cc1`, the inhibition in assay [1] was 2.36%; in assay [2], -1.87%; in assay [3], 0.04%; in assay [4], 3.71%; in [5] it was 4.7%; in [6], 1.97%. Moreover, the inhibition in [7] was 2.98%; in assay [8], 3.31%; in [9], 0.15%; in assay [10] it was 1.82%; in [11], -2.02%; in assay [12], -0.23%. The inhibition is 1% in assay [13]; 5.15% in assay [14]; 12.6% in [15]; 0.99% in [16]; 8.71% in assay [17]; 8.26% in [18]. Also, the inhibition in [19] was 21.9%; in assay [20], 5.72%.
